Some test systems named below: RPMI-8226 leukemia; OVCAR-8 ovarian; OVCAR-5 ovarian; OVCAR-4 ovarian; SK-OV-3 ovarian; IGROV1 ovarian; OVCAR-3 ovarian; HS 578T breast; NCI/ADR-RES ovarian; T-47D breast.
Experiment in all cases: NCI-60 one-dose screen, 48 h (100 = growth as untreated, 0 = no growth, -100 = all killed)
Details in all cases: 10 µM unless noted

The panel holds about 83,000 compounds, 20% with a hit somewhere; the sample as a whole holds those more often.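 Growth was measured after 48 h exposure to one concentration of compound in 96-well plates. Values under 10 count as active.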 A number with no mark means an inactive call. Active and inactive are the calls of the source.

As to `O=c1oc2ccc(Cl)cc2c(=O)n1-c1ccc(Cl)cc1F`, the growth was -28.5% (active) in the test on RPMI-8226 leukemia; 8.62% (active) in the test on OVCAR-8 ovarian; 24.6% in the test on OVCAR-5 ovarian; 11% in the test with OVCAR-4 ovarian; -2.36% (active) in the test on SK-OV-3 ovarian; 14.3% with IGROV1 ovarian. The growth was 5.29% (active) with OVCAR-3 ovarian, -5.3% (active) in the test on HS 578T breast, 6.2% (active) in the test with NCI/ADR-RES ovarian and -12% (active) in the test on T-47D breast.

Regarding `CN1CCN(Cc2ccc(NC(=O)c3cncc(C#Cc4nc(N)nc5[nH]ncc45)c3)cc2C(F)(F)F)CC1`, the growth was 55.2% in the test on RPMI-8226 leukemia; 100% in the test with OVCAR-8 ovarian; 108% with OVCAR-5 ovarian; 88.8% in the test on OVCAR-4 ovarian; 122% with SK-OV-3 ovarian; 109% in the test with IGROV1 ovarian. Moreover, the growth with OVCAR-3 ovarian was 66.5%; in the test with HS 578T breast, 99.1%; in the test on NCI/ADR-RES ovarian it was 114%; with T-47D breast, 93.5%.

Consider `COc1ccc(-c2nocc2-c2cccs2)cc1`, for which the growth is 124% in the test on RPMI-8226 leukemia; 110% in the test on OVCAR-8 ovarian; 88.9% with OVCAR-5 ovarian; 99% with OVCAR-4 ovarian; 105% with SK-OV-3 ovarian; 102% with IGROV1 ovarian. Moreover, the growth with OVCAR-3 ovarian was 108%; in the test with HS 578T breast it was 91.1%; in the test with NCI/ADR-RES ovarian it was 110%; with T-47D breast, 75.7%.

For the molecule `O=C(N/N=C/c1ccccc1Cl)C(=O)Nc1cccc(C(F)(F)F)c1`, the growth in the test with RPMI-8226 leukemia was 93.9%; in the test with OVCAR-8 ovarian, 83%; in the test on OVCAR-5 ovarian, 97.4%; in the test with OVCAR-4 ovarian, 101%; in the test with SK-OV-3 ovarian, 102%; in the test with IGROV1 ovarian it was 92.9%. In addition, the growth in the test on OVCAR-3 ovarian was 115%; in the test with HS 578T breast, 111%; with NCI/ADR-RES ovarian, 98.4%; with T-47D breast, 90.2%.

With `COc1c(B(O)O)cccc1-c1nc2ccc3n[nH]c(F)c3c2c2c1CCCC2`, the growth with RPMI-8226 leukemia was 42.3%; in the test with OVCAR-8 ovarian, 72%; with OVCAR-5 ovarian, 105%; with OVCAR-4 ovarian, 96%; in the test with SK-OV-3 ovarian it was 79%; in the test with IGROV1 ovarian, 80%. The growth is 91% in the test on OVCAR-3 ovarian, 43.9% in the test on HS 578T breast, 79.6% in the test with NCI/ADR-RES ovarian and 106% with T-47D breast.

With `O=c1oc2ccc(Cl)cc2c(=O)n1-c1cc(C(F)(F)F)cc(C(F)(F)F)c1`, the growth in the test on RPMI-8226 leukemia is -26% (active); in the test on OVCAR-8 ovarian, 7.66% (active); with OVCAR-5 ovarian, 25.2%; in the test with OVCAR-4 ovarian, 18.1%; in the test on SK-OV-3 ovarian, -10.6% (active); in the test with IGROV1 ovarian it was 16%. Moreover, the growth is 7.95% (active) with OVCAR-3 ovarian, -15.1% (active) in the test with HS 578T breast, 5.39% (active) with NCI/ADR-RES ovarian and -9.71% (active) in the test on T-47D breast.

`COc1ccc(Nc2cc(C)nc(NCc3ccccc3)n2)cc1`: the growth with RPMI-8226 leukemia is 8.08% (active); in the test on OVCAR-8 ovarian, 24.1%; in the test on OVCAR-5 ovarian, 62%; with OVCAR-4 ovarian it was 46.7%; in the test with SK-OV-3 ovarian it was 92.5%; in the test with IGROV1 ovarian it was 37.5%. The growth is 6.99% (active) in the test with OVCAR-3 ovarian, 60.5% with HS 578T breast, 77.8% with NCI/ADR-RES ovarian and 63% in the test on T-47D breast.

`COc1cccc(C(=O)NC(c2ccc(C)cc2)c2cc(Cl)c3cccnc3c2O)c1` (stereo not given): the growth is 15.5% with RPMI-8226 leukemia; 1.23% (active) in the test with OVCAR-8 ovarian; 38.6% in the test with OVCAR-5 ovarian; 24.9% in the test on OVCAR-4 ovarian; 16.2% in the test on SK-OV-3 ovarian; -5.14% (active) in the test on IGROV1 ovarian. Further, the growth is 30% in the test on OVCAR-3 ovarian, 34.5% with HS 578T breast, 6.12% (active) in the test with NCI/ADR-RES ovarian and 6.13% (active) in the test with T-47D breast.

`O=NN(Cc1cccnc1)C(=O)NC1CCCCC1`: the growth was 95.3% in the test with RPMI-8226 leukemia; 104% in the test with OVCAR-8 ovarian; 97.4% with OVCAR-5 ovarian; 104% with OVCAR-4 ovarian; 113% in the test with SK-OV-3 ovarian; 113% with IGROV1 ovarian. Further, the growth in the test on OVCAR-3 ovarian was 114%; in the test with HS 578T breast, 118%; in the test with NCI/ADR-RES ovarian, 105%; with T-47D breast, 98.1%.

With `CN1CCN(Cc2ccc(C(=O)Nc3cncc(C#Cc4cnc(N)c5ccccc45)c3)cc2C(F)(F)F)CC1`, the growth with RPMI-8226 leukemia was -41.4% (active); in the test with OVCAR-8 ovarian, -17.8% (active); with OVCAR-5 ovarian, -44% (active); in the test with OVCAR-4 ovarian, -44.5% (active); in the test with SK-OV-3 ovarian it was 35.2%; in the test with IGROV1 ovarian, -47.4% (active). The growth in the test on OVCAR-3 ovarian was -74.1% (active); in the test with HS 578T breast, -35.4% (active); in the test with NCI/ADR-RES ovarian, -25.4% (active); in the test with T-47D breast, -10.5% (active).

Regarding `O=C(NCCCN1CCC(N2CCCCC2)CC1)C1=Cc2cc(Br)ccc2OC1`, the growth in the test with RPMI-8226 leukemia was 30.3%; in the test with OVCAR-8 ovarian, 19%; in the test on OVCAR-5 ovarian it was 77%; in the test on OVCAR-4 ovarian it was 45.5%; in the test with SK-OV-3 ovarian, 86.4%; in the test on IGROV1 ovarian, 33.3%. In addition, the growth was 48.6% in the test on OVCAR-3 ovarian, 55.8% with HS 578T breast, 38.9% in the test on NCI/ADR-RES ovarian and 44.8% in the test on T-47D breast.

For the molecule `CSc1nc2c(c(=O)[nH]1)N=C1c3ccccc3C(=O)C1C(c1ccc(F)cc1)N2` (stereo not given), the growth is 68.4% in the test with RPMI-8226 leukemia; 78.9% in the test with OVCAR-8 ovarian; 93.6% in the test with OVCAR-5 ovarian; 41.2% in the test on OVCAR-4 ovarian; 79.4% in the test on SK-OV-3 ovarian; 58.3% in the test on IGROV1 ovarian. The growth was 21.7% with OVCAR-3 ovarian, 66.8% with HS 578T breast, 57.5% in the test on NCI/ADR-RES ovarian and 72.9% in the test with T-47D breast.

For the molecule `Oc1[nH]c2ccccc2c1N=Nc1nnc2n1N=C(c1ccccc1)CS2`, the growth is 92.8% with RPMI-8226 leukemia; 59.1% in the test on OVCAR-8 ovarian; 101% with OVCAR-5 ovarian; 59.6% in the test on OVCAR-4 ovarian; 89.8% in the test on SK-OV-3 ovarian; 97.5% in the test on IGROV1 ovarian. The growth with OVCAR-3 ovarian was 88.4%; with HS 578T breast, 72%; with NCI/ADR-RES ovarian, 105%; in the test with T-47D breast it was 64.3%.

Take `Cc1c(C(=O)OCCO)cc(-c2ccc(Cl)cc2)n1-c1ccc(Cl)cc1Cl`: the growth in the test with RPMI-8226 leukemia was 84.9%; with OVCAR-8 ovarian, 83.8%; in the test on OVCAR-5 ovarian, 84.1%; in the test on OVCAR-4 ovarian it was 97.3%; with SK-OV-3 ovarian it was 72.7%; in the test with IGROV1 ovarian, 90.2%. The growth in the test with OVCAR-3 ovarian is 91.9%; in the test on HS 578T breast, 81.3%; in the test with NCI/ADR-RES ovarian it was 77.1%; in the test on T-47D breast, 62%.

Source of the values: PubChem BioAssay (NCI).
